The source of these data is PubChem BioAssay (Tox21).

Unmarked numbers belong to inactive results. Inconclusive results are not listed. The source made the active and inactive calls. Unless noted, calls come from the whole dose curve.

The nature of test [1]: Nuclear factor erythroid 2-related factor 2/antioxidant responsive element (Nrf2/ARE) small molecule agonists: qHTS cell viability counter screen in human keratinocytes (AID 1919968; active = well fitted curve in the direction sought with a large enough effect in the repeat runs; an effect the other way counts as inactive or inconclusive; note: nearly all actives have a fitted effect of over 55% in size; note: potency is the fitted concentration of half-maximal effect). In short, it runs like this: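 Measured as CellTiter-Fluor fluorescence, this readout tracks cytotoxicity in the same wells as the ARE-luciferase screen. HaCaT reporter cells (1,500/well) received compounds after a 5 h pre-incubation and were exposed for 23 h.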
Background: Quantitative high-throughput screening tests each substance at several concentrations.

In test [2] the target is Gonadotropin-releasing hormone receptor (Homo sapiens) (UniProt P30968). Description: Human gonadotropin-releasing hormone receptor (GnRHR) small molecule agonists, calcium flux assay in GnRHR-HEK293 cells (AID 1920063). Note: nearly all actives have a fitted effect of over 35% in size. In short, it runs like this: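 Fluorescence kinetics (480 nm excitation, 540 nm emission; 3 min, 1 s steps) report calcium mobilisation in human GnRHR-HEK293 cells in agonist mode. Dye incubation: 1 h, 37 C.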
Chain of Gonadotropin-releasing hormone receptor (Homo sapiens) (P30968 whole entry, looked up): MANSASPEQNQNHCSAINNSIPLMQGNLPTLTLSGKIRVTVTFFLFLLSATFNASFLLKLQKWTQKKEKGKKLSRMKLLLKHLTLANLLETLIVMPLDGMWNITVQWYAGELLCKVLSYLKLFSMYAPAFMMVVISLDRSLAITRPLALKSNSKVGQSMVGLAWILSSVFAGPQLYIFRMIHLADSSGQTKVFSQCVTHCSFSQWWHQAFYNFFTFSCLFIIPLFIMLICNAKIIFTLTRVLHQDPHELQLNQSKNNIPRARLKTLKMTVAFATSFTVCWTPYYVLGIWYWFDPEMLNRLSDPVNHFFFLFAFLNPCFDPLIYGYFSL
For orientation: A change in cytosolic calcium serves as a functional read-out for many receptors and channels.

Test [3] concerns the target KiSS-1 receptor (Homo sapiens) (UniProt Q969F8). Description: Human kisspeptin (KISS1R) small molecule agonists, calcium flux assay in KISS1R-HEK293 cells (AID 1920064; active = well fitted curve in the direction sought with a large enough effect in the repeat runs; an effect the other way counts as inactive or inconclusive). An outline of the steps: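 Measures KISS1R agonism through calcium-sensitive dye fluorescence in stably transfected HEK293 cells, read for 3 min after pin-tool compound delivery; 15-point titrations in triplicate.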

Test [4] is described as follows: G protein-coupled receptor (GPCR) small molecule agonists, calcium flux assay: HEK293 wild type cell line counter screen (AID 1920065). In short, it runs like this:
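Readout: fluorescence at 480 nm excitation/540 nm emission, sampled at 1 s intervals for 3 min. Cells had been cultured 18 h, then dye-loaded 1 h at 37 C before compound or ATP addition.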

The nature of test [5]: p53 small molecule agonists, cell-based qHTS assay with human liver microsomes (AID 1963577).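 Note: p53 response element beta-lactamase reporter cells with liver microsomes plus NADPH.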 In short, it runs like this:
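HLM-supplemented p53RE-bla reporter assay: 16 h compound exposure at 37 C, microsomes and NADPH each 0.5 mg/mL final, read by fluorescence intensity.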

The nature of test [6]: p53 small molecule agonists, cell-based qHTS assay with rat liver microsomes (AID 1963578). In short, it runs like this:
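Quantitative HTS of the Tox21 10K library: p53RE-bla cells, rat liver microsomes plus NADPH at 0.5 mg/mL final each, 16 h at 37 C, beta-lactamase fluorescence detection.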

Test [7] in a line: p53 small molecule agonists, cell-based qHTS assay with rat liver microsomes: qHTS cell viability counter screen (AID 1963580). Note: nearly all actives have a fitted effect of over 45% in size. Note: potency is the fitted concentration of half-maximal effect. An outline of the steps: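 HCT-116 p53RE-bla, 4,000 cells/well, 5 h pre-incubation; cpd + rat liver microsomes 0.5 mg/mL + NADPH 0.5 mg/mL (final); 16 h, 37 C; CellTiter-Glo, 30 min RT; luminescence.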
Test [8] deals with Muscarinic acetylcholine receptor M1 (Homo sapiens) (UniProt P11229). Description: Cholinergic receptor muscarinic 1 (CHRM1) small molecule antagonists, cell-based qHTS assay (AID 1963588). Note: nearly all actives have a fitted effect of over 40% in size. An outline of the steps: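 CHRM1-CHO calcium-flux assay, antagonist mode. Cells were seeded 18 h, dye-loaded 1 h at 37 C and given compound for 5 min at RT, then acetylcholine was added at 50nM. FDSS fluorescence was read 3 min; 15 concentrations, three runs.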
Chain of Muscarinic acetylcholine receptor M1 (Homo sapiens) (P11229 whole entry, looked up): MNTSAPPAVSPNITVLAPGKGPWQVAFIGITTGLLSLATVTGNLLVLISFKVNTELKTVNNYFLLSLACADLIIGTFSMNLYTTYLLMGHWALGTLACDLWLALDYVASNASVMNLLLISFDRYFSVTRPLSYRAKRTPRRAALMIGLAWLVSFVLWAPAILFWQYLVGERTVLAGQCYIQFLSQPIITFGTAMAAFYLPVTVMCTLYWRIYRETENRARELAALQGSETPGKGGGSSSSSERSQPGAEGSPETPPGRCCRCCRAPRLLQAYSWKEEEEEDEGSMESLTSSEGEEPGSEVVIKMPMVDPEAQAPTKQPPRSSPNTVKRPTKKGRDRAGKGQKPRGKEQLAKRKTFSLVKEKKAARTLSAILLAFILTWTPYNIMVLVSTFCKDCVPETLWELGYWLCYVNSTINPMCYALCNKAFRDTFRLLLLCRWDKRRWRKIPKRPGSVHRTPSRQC

The target is the same in test [9]. Description: Cholinergic receptor muscarinic 1 (CHRM1) small molecule agonists, cell-based qHTS assay (AID 1963589). Note: nearly all actives have a fitted effect of over 35% in size. In short, it runs like this: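 Each compound was tested at 15 concentrations across three independent runs on dye-loaded CHO cells stably expressing human CHRM1, reading intracellular calcium fluorescence kinetically at 1 sec intervals.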
Test [10] is described as follows: cAMP Responsive Elements (CRE) small molecule agonists, cell-based qHTS assay (AID 1963590). In short, it runs like this:
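Cell line: CRE-bla HEK 293T; medium DMEM/10% dialyzed FBS/0.1 mM NEAA/1 mM pyruvate/25 mM HEPES; 3 h compound exposure; beta-lactamase FRET readout after 2 h substrate loading at RT.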

Test [11] can be described thus: cAMP Responsive Elements (CRE) small molecule antagonists, cell-based qHTS assay (AID 1963591; active = well fitted inhibition curve with a large enough effect in the signal ratio in the repeat runs, not every such curve was filed as active; the % refers to the signal ratio; note: potency is the fitted concentration of half-maximal effect). In short, it runs like this:
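Inhibition of NKH477-driven (0.25 uM final) CRE-beta-lactamase signal in HEK293T cells, 3 h compound exposure at 37 °C, detected by FRET substrate fluorescence.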

Test [12] deals with Beta-2 adrenergic receptor (Homo sapiens) (UniProt P07550). Description: Adrenergic beta2 receptor (ADRB2) small molecule agonists, cell-based qHTS assay (AID 1963593).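 Note: CHO cells stably overexpressing human ADRB2.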 An outline of the steps: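 CHO cells stably over-expressing ADRB2 were plated overnight at 37C, then dosed with compounds plus a stimulation mix containing 100uM IBMX and 25uM Ro-20-1724 for 0.5hr at room temperature. cAMP was measured by HTRF competition, 1hr.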
Chain of Beta-2 adrenergic receptor (Homo sapiens) (P07550 whole entry, looked up): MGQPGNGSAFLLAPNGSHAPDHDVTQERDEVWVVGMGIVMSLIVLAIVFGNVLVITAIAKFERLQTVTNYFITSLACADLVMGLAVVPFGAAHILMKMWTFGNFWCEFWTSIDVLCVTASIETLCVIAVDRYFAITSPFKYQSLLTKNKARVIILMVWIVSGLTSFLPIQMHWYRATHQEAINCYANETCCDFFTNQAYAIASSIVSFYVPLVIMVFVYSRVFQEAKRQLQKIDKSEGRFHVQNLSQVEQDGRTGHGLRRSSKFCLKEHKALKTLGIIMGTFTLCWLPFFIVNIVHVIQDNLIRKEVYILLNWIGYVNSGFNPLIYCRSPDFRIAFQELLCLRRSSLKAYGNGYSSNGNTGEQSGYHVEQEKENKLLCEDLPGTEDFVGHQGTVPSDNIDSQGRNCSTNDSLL

Test [13] concerns the target D(2) dopamine receptor (Homo sapiens) (UniProt P14416). Description: Dopamine D2 receptor (DRD2) small molecule agonists, cell-based qHTS assay (AID 1963594). Note: nearly all actives have a fitted effect of over 35% in size. An outline of the steps:
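cAMP accumulation in DRD2-HEK293 cells measured by HTRF after 1 h detection; compounds added 10 min before NKH477 (200nM […]) forskolin-analogue stimulation, 30 min at room temperature, with Ro20-1724 present at 0.1 mM final.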

Test [14] has the same target. Description: Dopamine D2 receptor (DRD2) small molecule antagonists, cell-based qHTS assay (AID 1963595; active = well fitted inhibition curve with a large enough effect in the signal ratio in the repeat runs, with a control signal flat; the % refers to the signal ratio; note: potency is the fitted concentration of half-maximal effect). In short, it runs like this: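 Human DRD2 antagonist qHTS measuring cAMP by HTRF. The cells are exposed to compound for 10 min, then to NKH477 (200 nM) and quinpirole (12 nM) for 30 min at RT, with Ro20-1724 (0.1 mM) present throughout.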
In test [15] the target is 5-hydroxytryptamine receptor 2A (Homo sapiens) (UniProt P28223). Kind of test: 5-hydroxytryptamine receptor 2A (HTR2A) small molecule antagonists, cell-based qHTS assay (AID 1963586). Note: nearly all actives have a fitted effect of over 45% in size. In short, it runs like this:
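Antagonist-mode intracellular calcium assay: DOI (4 nM) added after 5 min compound pre-incubation at room temperature to dye-loaded HTR2A-CHO cells. Fluorescence followed for 3 min, sampled every second.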

Test [16] shares this target. Description: 5-hydroxytryptamine receptor 2A (HTR2A) small molecule agonists, cell-based qHTS assay (AID 1963587). Note: nearly all actives have a fitted effect of over 30% in size. An outline of the steps:
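Kinetic calcium-flux fluorescence (2 min, 1 sec intervals) after compound addition in agonist mode. HTR2A-CHO cells were cultured 18 h, then dye-loaded 1 h at 37 C.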

Test [17] addresses Beta-2 adrenergic receptor (Homo sapiens) (UniProt P07550). Description: Adrenergic beta2 receptor (ADRB2) small molecule antagonists, cell-based qHTS assay (AID 1963592). Note: series mostly up to about 92 µM; nearly all actives have a fitted effect of over 50% in size. An outline of the steps:
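Cells (CHO, stable ADRB2 overexpression) incubated 18-20hr at 37C; compounds added from DMSO; agonist mix (1nM isoproterenol, 100uM IBMX, 25uM Ro-20-1724) added; 0.5hr RT; d2-cAMP and anti-cAMP-cryptate added; 1hr RT; 665/615 nm read.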

Test [18] can be described thus: p53 small molecule agonists, cell-based qHTS assay with human liver microsomes: qHTS cell viability counter screen (AID 1963579). Note: nearly all actives have a fitted effect of over 45% in size. Note: potency is the fitted concentration of half-maximal effect. In short, it runs like this: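 Viability of p53RE-bla cells is measured as CellTiter-Glo luminescence following a 16 h, 37 C incubation with compound, liver microsomes from human donors and NADPH.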
The nature of test [19]: p53 small molecule agonists, cell-based qHTS assay: qHTS cell viability counter screen (AID 1963581). Note: nearly all actives have a fitted effect of over 45% in size. Note: potency is the fitted concentration of half-maximal effect. In short, it runs like this:
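In the same plates used for the p53 bla reporter, HCT-116 cells given compounds for 16 h at 37 C received CellTiter-Glo; luminescence was recorded 30 min later at room temperature.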

Test [20] is described as follows: p53 small molecule agonists, cell-based qHTS assay (AID 1963582; active = well fitted activation curve with a large enough effect in the signal ratio in the repeat runs, not every such curve was filed as active; the % refers to the signal ratio). In short, it runs like this:
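Compounds are pin-transferred in DMSO onto p53RE-bla cells and incubated 16 h at 37 C. The B/G FRET beta-lactamase substrate is then applied for 2 h at RT and fluorescence recorded.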
% is set by controls: 0 for no effect and ±100 for the full control effect.

Chain of D(2) dopamine receptor (Homo sapiens) (P14416 whole entry, looked up): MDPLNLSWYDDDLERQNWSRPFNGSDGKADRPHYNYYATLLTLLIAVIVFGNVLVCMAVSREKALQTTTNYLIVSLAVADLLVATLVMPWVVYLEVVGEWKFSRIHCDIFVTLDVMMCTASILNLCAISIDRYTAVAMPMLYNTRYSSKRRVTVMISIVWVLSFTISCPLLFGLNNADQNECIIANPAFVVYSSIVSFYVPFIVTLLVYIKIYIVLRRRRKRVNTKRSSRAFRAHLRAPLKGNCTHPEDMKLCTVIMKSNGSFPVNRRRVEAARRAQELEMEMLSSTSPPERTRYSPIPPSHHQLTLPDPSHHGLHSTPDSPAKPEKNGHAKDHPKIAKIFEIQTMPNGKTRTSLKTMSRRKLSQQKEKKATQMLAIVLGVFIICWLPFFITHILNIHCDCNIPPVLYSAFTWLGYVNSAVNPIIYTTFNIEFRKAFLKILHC
Chain of KiSS-1 receptor (Homo sapiens) (Q969F8 whole entry, looked up): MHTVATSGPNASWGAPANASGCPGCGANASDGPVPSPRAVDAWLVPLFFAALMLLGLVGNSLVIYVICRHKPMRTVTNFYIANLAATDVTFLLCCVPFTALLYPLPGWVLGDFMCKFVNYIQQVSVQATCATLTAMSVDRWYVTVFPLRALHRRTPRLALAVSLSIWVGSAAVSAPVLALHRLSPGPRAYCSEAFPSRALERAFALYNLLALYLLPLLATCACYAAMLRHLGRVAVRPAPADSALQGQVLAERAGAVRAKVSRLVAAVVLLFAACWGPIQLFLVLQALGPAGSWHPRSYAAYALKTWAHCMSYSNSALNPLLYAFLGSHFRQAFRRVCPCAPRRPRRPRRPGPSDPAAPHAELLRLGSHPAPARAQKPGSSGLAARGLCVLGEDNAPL
Chain of 5-hydroxytryptamine receptor 2A (Homo sapiens) (P28223 whole entry, looked up): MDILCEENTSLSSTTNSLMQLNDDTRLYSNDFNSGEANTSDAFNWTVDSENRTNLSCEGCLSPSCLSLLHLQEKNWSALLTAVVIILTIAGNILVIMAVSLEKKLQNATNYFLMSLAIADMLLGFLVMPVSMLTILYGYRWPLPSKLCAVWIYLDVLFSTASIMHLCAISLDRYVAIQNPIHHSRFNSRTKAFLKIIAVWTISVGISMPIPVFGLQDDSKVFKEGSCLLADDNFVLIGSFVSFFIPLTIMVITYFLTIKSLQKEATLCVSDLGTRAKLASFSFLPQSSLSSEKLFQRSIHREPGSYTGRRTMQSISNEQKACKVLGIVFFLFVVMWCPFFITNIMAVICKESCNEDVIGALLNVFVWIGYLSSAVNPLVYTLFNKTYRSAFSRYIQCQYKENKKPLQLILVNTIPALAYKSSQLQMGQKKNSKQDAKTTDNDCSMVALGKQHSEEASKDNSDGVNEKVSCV

Take `CC[C@]12CCCN3CCc4c(n(c5ccccc45)C(=O)C1)[C@@H]32`: the Potency entry in test [1], in [2], in [3], in test [4], in [5] and in [6] was “inactive” each time. The Potency result in [7], in test [8], in test [9], in test [10], in [11] and in [12] was “inactive” each time. Moreover, the Potency result in test [13] and in test [14] was “inactive” each time.
In the case of `COc1cc(C(=O)NC2CCN(C)CC2)ccc1Nc1ncc2c(n1)N(C1CCCC1)CC(F)(F)C(=O)N2C`, the Potency in test [1] was 28.1 µM (active); in [7], 37.4 µM (active); in test [14], 49.9 µM (active). Moreover, the Potency result in test [2], in [3], in test [4], in [5], in test [6] and in test [15] was “inactive” throughout. For the same compound, the Potency result in test [16], in test [17], in test [12] and in test [13] was “inactive” in each case.
`CCC(=O)/C=C/c1ccc(OC)cc1`: the Potency entry in test [1], in test [2], in [3], in [4], in [5] and in [6] was “inactive” throughout. For the same compound, the Potency entry in [18], in test [19], in [15], in test [16], in test [8] and in test [9] was “inactive” throughout. The Potency entry in test [13] and in [14] was “inactive” each time.
On to `Oc1ccc(C2(c3ccc(O)cc3)CC3CC2C2CCCC32)cc1` (stereo unspecified), for which the Potency is 29.4 µM (active) in [1], 17.5 µM (active) in [18], 34.9 µM (active) in test [19] and 65.9 µM (active) in test [11]. For the same compound, the Potency result in test [2], in test [3], in test [4], in test [5], in [6] and in test [8] was “inactive” each time. The Potency result in [9], in [17], in test [12] and in [13] was “inactive” in each case.
Consider `COc1ccc(C2CNC(=O)C2)cc1OC1CCCC1` (stereo unspecified), for which the Potency entry in test [1], in [2], in [3], in test [4], in test [5] and in [6] was “inactive” each time. For the same compound, the Potency result in [7], in [19], in [20], in test [15], in test [16] and in test [8] was “inactive” throughout. Further, the Potency entry in test [9], in [10], in test [11], in test [17], in test [12] and in test [13] was “inactive” each time. For the same compound, in [14], the Potency result was “inactive”.
Consider `CCN(CC)CCNC(=O)c1c(C)[nH]c(/C=C2\C(=O)Nc3ccc(F)cc32)c1C`, for which the Potency in test [1] is 29.8 µM (active). The Potency entry in test [2], in [3], in test [4], in test [5], in test [6] and in [18] was “inactive” throughout. Moreover, the Potency entry in [19], in test [20], in test [16], in [9], in test [10] and in [11] was “inactive” throughout.
Consider `O=C(CS)OCCOC(=O)CS`, for which the Potency result in test [1], in test [2], in [3], in test [4], in test [5] and in test [6] was “inactive” each time. The Potency result in [7], in test [19], in [20], in [15], in [16] and in test [8] was “inactive” each time. For the same compound, the Potency result in test [9], in test [10], in test [17], in test [12] and in test [13] was “inactive” throughout.
In the case of `COC(C)(C)CC(C)=O`, the Potency result in test [1], in test [2], in [3], in test [4], in [5] and in [6] was “inactive” each time. In addition, the Potency entry in test [7], in test [19], in test [15], in test [16], in test [8] and in test [9] was “inactive” throughout. Besides, the Potency entry in test [10], in test [11], in [17], in test [13] and in test [14] was “inactive” in each case.
With `O=C(C(=O)c1ccc(Br)cc1)c1ccc(Br)cc1`, the activity change, negative = cytotoxicity in test [1] is -1.93% [at 19 µM]; in [18] it was -13.3% [at 13.5 µM]; in [19], -2.62% [at 13.5 µM]. For the same compound, in [2], the activity change is 0.0439% [at 11.8 µM, hits give high values]. Further, the activation in test [3] was 0.431% [at 15.8 µM]; in test [4] it was -0.382% [at 11.8 µM]; in test [5], -9.98% [at 13.5 µM]; in test [6] it was -6.75% [at 13.6 µM]; in test [16] it was 2.38% [at 15.9 µM]; in test [9] it was -0.452% [at 15.8 µM]. The results for the activation in test [10] and in test [13] were -0.367% [at 19 µM] and -0.026% [at 19 µM], respectively. For the same compound, the activity, negative = inhibition in test [15] was 10.2% [at 12.7 µM]; in test [8] it was 5.04% [at 12.6 µM]. Further, in [11], the activity change, negative = inhibition is -9.38% [at 18.9 µM].
